Assay outcomes deposited in PubChem by several laboratories.
This is a sample that favours compounds with a hit; in the whole collection about 5.7% have one here.
MKP-1 inh: blocks human MKP-1 phosphatase activity | P28562 | recombinant MKP-1, OMFP hydrolysis fluorescence | AID 374 | 65,000 tested, 0.15% active | inhibition, %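 (compounds tested at a single concentration somewhere between 10 and 100 µM)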;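 active = inhibition above about 50%, limit read from the data; inconclusive = inhibition over screen mean plus 3 SD, below that limit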
Abs 340nm: compound absorbs light at 340 nm; fold change at 10 µM; 65,000 tested, under 10 active; compound absorbance at 340 nm, fold over control;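 active = at 10 µM dose, initial 340 nm absorbance at least 2 fold that of control wells; inactive = change under 2 fold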;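 also: initial absorbance extrapolated from kinetic A340 decline of NADH oxidation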
NADH enzymes: blocks coupling enzymes of NAD/NADH assays | coupled PK/LDH NADH assays, four targets | IC50, µM (series often up to 10 µM) | 65,000 tested, 0.02% active;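 active = single-dose screening hits from any of four coupled enzyme assays that gave an IC50 when retested across doses; inconclusive = no clear call, values can overlap the other calls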;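 also: the DPM-DC format reads NADH fluorescence rather than 340 nm absorbance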
Cdc25B inh: inhibitors of human Cdc25B phosphatase; 65,000 tested, 0.1% active; inhibition, %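 (compounds tested at 10 µM final in the well)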; recombinant Cdc25B, OMFP fluorescence Ex485/Em525; P30305; AID 368; in the data active = inhibition above about 50%
Target sequence (P30305 whole entry, looked up): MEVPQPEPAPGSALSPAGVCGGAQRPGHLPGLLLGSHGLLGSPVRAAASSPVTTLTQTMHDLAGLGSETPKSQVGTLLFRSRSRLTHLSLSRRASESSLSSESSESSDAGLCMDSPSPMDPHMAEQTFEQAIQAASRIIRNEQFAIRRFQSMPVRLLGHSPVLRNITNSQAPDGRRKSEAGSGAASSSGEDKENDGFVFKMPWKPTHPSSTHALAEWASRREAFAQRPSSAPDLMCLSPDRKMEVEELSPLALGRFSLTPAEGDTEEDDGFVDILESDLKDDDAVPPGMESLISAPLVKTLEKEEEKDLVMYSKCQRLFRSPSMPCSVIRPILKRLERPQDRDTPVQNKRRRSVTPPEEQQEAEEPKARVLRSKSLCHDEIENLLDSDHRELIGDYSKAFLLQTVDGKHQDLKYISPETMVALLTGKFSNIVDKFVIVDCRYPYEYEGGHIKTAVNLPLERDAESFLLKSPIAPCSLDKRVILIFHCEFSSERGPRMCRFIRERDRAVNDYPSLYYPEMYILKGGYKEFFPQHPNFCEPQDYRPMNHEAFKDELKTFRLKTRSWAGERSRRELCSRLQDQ
Autofluor 339: intrinsic fluorescence of library compounds, ex339/em460 – biochemical, MLSMR library, data from DPM-DC assay, artefact control, profiling panel; 65,000 tested, 5.5% active; compound autofluorescence, ex339/em460 nm, NADH buffer; hits give high values; 1 = no-compound wells, NADH background; fluorescence fold increase at 10 µM; AID 709;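 active = at 10 µM, mean starting fluorescence two-fold or more over control wells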;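 also: signal is the first read of a kinetic run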
Hsp90 block: displaces geldanamycin probe from tumor Hsp90; NCI-N417 lysate Hsp90, Cy3B-geldanamycin FP displacement; inhibition, % at 30 µM; 64,000 tested, 0.35% active; AID 429;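 active = inhibition above 50%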
Large screens that a line does not name were inactive.

COC(=O)COc1ccc2occ(C(C)=O)c2c1	none
Cc1ccc(-c2nc(C#N)c(N3CCCCC3)o2)cc1	Autofluor 339 2.2
COC(=O)c1[nH]c2cccc(OC)c2c1NC(=O)CCN1CCN(c2cccc(Cl)c2)CC1	Autofluor 339 2.6
N[C@@H](CC(=O)O)C(=O)O	none (no result: MKP-1 inh, Abs 340nm, NADH enzymes, Cdc25B inh, Autofluor 339)
COc1ccccc1CCn1cnc2c3cc(C)ccc3n(C)c2c1=O	Autofluor 339 3.3
N#Cc1nc(-c2ccccc2)oc1N1CCCCC1	Autofluor 339 3.7
c1cncc(-c2nc3ccccc3o2)c1	none
N#Cc1nc(COc2ccc(F)cc2)oc1N1CCCC1	none
COc1ccc(Nc2nc3c(c(=O)n(C)c(=O)n3C)n2CCO)cc1	none
CC(C)OC(=O)CSc1nnc(-c2cnccn2)n1-c1ccccc1	none
O=C(c1cccs1)N(Cc1ccco1)C1CCS(=O)(=O)C1 (configuration not stated)	none
COc1ccccc1C1C=C(c2ccc(Cl)cc2)Nc2nc(NS(C)(=O)=O)nn21 (configuration not stated)	Autofluor 339 4
Cn1c(=O)n(CCc2ccccc2)c(=O)c2c1nc1n2CCCN1c1ccc(F)cc1	none
Cc1ccc(C(=O)O[C@H](C(=O)O)[C@H](OC(=O)c2ccc(C)cc2)C(=O)O)cc1 (tested in a mixture with another compound)	none (no result: MKP-1 inh, Abs 340nm, NADH enzymes, Cdc25B inh, Autofluor 339)
N#Cc1nc(-c2ccc(F)cc2)oc1N1CCCC1	Autofluor 339 2.4
CCOc1cc2[nH]c(=O)n(CC3CCC(C(=O)NCCC(C)C)CC3)c(=O)c2cc1OCC (configuration not stated)	MKP-1 inh inconclusive
COc1ccc(C(CNC(=O)C2CC(=O)N(Cc3ccc(C)cc3)C2)N(C)C)cc1 (configuration not stated)	none (no result: Hsp90 block)
COc1ccccc1-c1nnc(Nc2nc3c(OC)cccc3s2)o1	none
COCCn1c(N)c(S(=O)(=O)c2cccs2)c2nc3ccccc3nc21	Autofluor 339 3.93
COc1ccccc1CNC(=O)Cn1cnc2ccccc2c1=O	none (no result: Hsp90 block)
O=C(CSc1ccc(-c2nc3ccccc3[nH]2)cn1)N1CCN(C(=O)c2ccco2)CC1	Autofluor 339 2.1
COc1ccc(S(=O)(=O)N(CC(=O)NC2CC2)c2ccc(C)cc2)cc1OC	none
O=C1c2oc3ccc(Cl)cc3c(=O)c2C(c2ccccn2)N1CCCN1CCOCC1 (configuration not stated)	none
NC(=O)c1nn(-c2ccccc2)nc1NC(=O)CN1CCCCC1	none
Cc1cc(/N=C/C=C2\N(C)c3ccccc3C2(C)C)n(CCC#N)n1	none
COCCN(Cc1cc2ccccc2[nH]c1=O)C(=O)c1ccccc1OC	none
COc1cccc(N2C(=O)CC(N3CCC(C(N)=O)(N4CCCCC4)CC3)C2=O)c1 (configuration not stated)	none
O=C(NC1CCCCC1)Nn1c(-c2ccccc2)nc2ccccc2c1=O	none
CCOC(=O)C1CCN(C(=O)C2CCN(S(=O)(=O)c3cccc4cccnc34)CC2)CC1	none
Cc1cc(=O)oc2cc(OCC(=O)N3CCc4ccccc4C3)ccc12	none (no result: Hsp90 block)
N#Cc1nc(-c2ccccc2F)oc1N1CCCC1	Autofluor 339 3.6
CCOc1cc2[nH]c(=O)n(CC3CCC(C(=O)NCCCOC)CC3)c(=O)c2cc1OCC (configuration not stated)	Autofluor 339 2.14
COC(=O)c1c(N)n(-c2ccc(N3CCOCC3)cc2)c2nc3ccccc3nc12	none
COc1ccc2c(c1)c1ncn(CCN3CCCC3)c(=O)c1n2C	Autofluor 339 3.69
O=C1CC(N2CCN(Cc3ccc4c(c3)OCO4)CC2)C(=O)N1CCc1ccccc1 (configuration not stated)	none
O=S(=O)(C/C(=C/CO)S(=O)(=O)c1ccccc1)c1ccccc1	none
CCCCc1ccc(S(=O)(=O)Nc2cc(OC)cc3cccnc23)cc1	none (no result: MKP-1 inh, Abs 340nm, NADH enzymes, Cdc25B inh, Autofluor 339)
CCOc1ccc(-c2cc(C(=O)O)c3ccccc3n2)c(OCC)c1	none
COCCn1c(N)c(C(=O)NCC2CCCO2)c2nc3ccccc3nc21 (configuration not stated)	Autofluor 339 2.35
CCN(CC)C(=O)CSc1ncnc2c1nnn2-c1ccc(F)cc1	none
COCCn1c(N)c(C(=O)Nc2sc3c(c2C(=O)OC)CCCC3)c2nc3ccccc3nc21	none
COCCn1c(N)c(C(=O)NCc2cccs2)c2nc3ccccc3nc21	Autofluor 339 3.68
COc1cccc(OC)c1-c1nnc(-c2cn(C)c3ccccc23)o1	Autofluor 339 3.84
COc1ccc(-c2nc(C#N)c(NC(C)C)o2)cc1	Autofluor 339 2.3 (no result: Hsp90 block)
NC(=O)CN1CCN(C(=O)Nc2ccccc2)CC1	none
Nc1ccc(-c2nc3ccc(N)cc3o2)cc1	Autofluor 339 2.14
CCOc1cc2[nH]c(=O)n(CCCCC(=O)NC3CCCCCC3)c(=O)c2cc1OCC	Autofluor 339 2.29
CCCCCOC(=O)C1=C(C)N(C)C(=O)NC1c1cc(Br)c(O)c(OC)c1 (configuration not stated)	none
O=C(COc1ccc(-n2cnnn2)cc1)NC(=O)NCc1ccccc1	none
CC1Cc2ccccc2N1C(=O)Cn1c(=O)oc2cc(S(=O)(=O)N3CCCCC3)ccc21 (configuration not stated)	none
CC1(C)Cc2c(C#N)c(NCC3CCCO3)nc(-c3ccco3)c2CO1 (configuration not stated)	Autofluor 339 2.3
CCn1c2ccccc2c2nnc(SCC(=O)NC(CC(C)C)C(=O)OC)nc21 (configuration not stated)	none
Cc1cc(NS(=O)(=O)c2ccc(NC(=O)C(C)Oc3ccc4c(C)cc(=O)oc4c3)cc2)no1 (configuration not stated)	Autofluor 339 2
N#Cc1nc(-c2ccc(Cl)cc2)oc1N1CCCCC1	Autofluor 339 2.4
Cc1cc(C)cc(Nc2ncc3c(n2)CCCC3=O)c1	none
COC(=O)c1[nH]c2cccc(OC)c2c1NC(=O)CCN1CC(C)CC(C)C1 (configuration not stated)	Autofluor 339 2.7
O=C(Nc1ccc(-c2nc3ccccc3o2)cc1)C1CCCO1 (configuration not stated)	Autofluor 339 2.1
CCN(CC)C(=O)CSc1ncnc2c(-c3cccs3)nsc12	Autofluor 339 2.6
COC(=O)c1[nH]c2cccc(OC)c2c1NC(=O)CN1CC2(C)CC1CC(C)(C)C2 (configuration not stated)	Autofluor 339 2
O=C(Nc1nc2n(n1)C(c1ccccc1)C=C(c1ccccc1)N2)c1ccco1 (configuration not stated)	Autofluor 339 2.6
